# Experimental data as given in PubChem BioAssay.
# Inconclusive results are not listed. Calls of active or inactive are those of the source. Rule as the data show it, unless noted: active = inhibition above about 80%; inactive = the rest.
# Tests used:
# [1] = growth inhibition of DIPG glioma cells, dose response, cell-based, SU-DIPG-XVII, MIPE5.0, CellTiter-Glo, qHTS (AID 1347060; cut-off not given, nearly all actives have AC50 up to about 26 µM;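 also: cells exposed to compound for 48 hours before viability readout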); conditions: SU-DIPG-XVII viability, CellTiter-Glo ATP luminescence
# [2] = growth inhibition of DIPG glioma cells, dose response, cell-based, SU-DIPG-XIII, MIPE5.0, CellTiter-Glo, qHTS (AID 1347064; cut-off not given, nearly all actives have AC50 up to about 23 µM;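 also: cells exposed to compound for 48 hours before the viability read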); conditions: SU-DIPG-XIII viability, CellTiter-Glo ATP luminescence
# [3] = viability loss in pontine glioma line – cell-based, SU-DIPG-XXV, MIPE5.0, CellTiter-Glo, qHTS, dose response (AID 1347065; cut-off not given, nearly all actives have AC50 up to about 26 µM;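 also: cells exposed to compound for 48 hours before ATP readout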); conditions: CellTiter-Glo ATP luminescence
# [4] = JHH-DIPG-1 glioma cell viability, MIPE5.0 library, CellTiter-Glo luminescence, qHTS (AID 1347067; cut-off not given, nearly all actives have AC50 up to about 26 µM;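 also: cells exposed to compound for 48 hours before readout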); conditions: JHH-DIPG-1 glioma viability, CellTiter-Glo ATP luminescence
# [5] = SU-DIPG-XXV glioma cell viability, MIPE5.0 library, qHTS (AID 1347068; cut-off not given, nearly all actives have IC50 up to about 30 µM;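 also: cells exposed to compound for 48 hours before viability readout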)
# [6] = sensitizers of A549 cells to miR-34 induction, primary screen, imaging, A549 dox-inducible miR-34, nuclei and caspase counts (AID 1347080;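 active = compounds whose cell count with miR-34 switched on is under 0.7 times the count with it off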); conditions: A549 miR-34 inducible, Hoechst nuclei count, 48 h
# [7] = survival rescue of mitochondrial mutant cells in low glucose, primary screen, MELAS cybrids, Rieske KO mouse fibroblasts, CellTiter-Glo (AID 1508586;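 active = mean z-score across replicates of 1.96 or higher in either the MELAS or the Rieske mutant cell line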;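 also: z relative to plate mean and SD of compound and empty wells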)
# [8] = LFS_MB_P medulloblastoma growth inhibition, cell-based, chromothripsis tumors, cisplatin or BGB combos (AID 1671449); conditions: LFS_MB_P medulloblastoma cells;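 also: cells exposed for 96 hours; 0% = vehicle DMSO and 100% = killing by high DMSO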
# [9] = HDN33 neuroblastoma growth inhibition, cell-based, chromothripsis tumors, cisplatin or BGB combos (AID 1671450); conditions: HDN33 neuroblastoma cells, stronger effect = higher value;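 also: cells exposed to compound for four days; 0% = vehicle DMSO and 100% = cell killing by high DMSO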
# [10] = ICB984 medulloblastoma cell growth inhibition, synergistic combos for chromothripsis tumors, cisplatin or BGB combos (AID 1671451; call rule not given here;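 also: cells exposed for 96 hours before readout; 0% = vehicle DMSO and 100% = killing by high DMSO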); conditions: ICB984 medulloblastoma cells, drug combinations, stronger effect = higher value
# [11] = LFS_MB_1R medulloblastoma cell growth inhibition, synergistic combos for chromothripsis tumors, cisplatin or BGB combos (AID 1671452); conditions: LFS_MB_1R medulloblastoma cells, stronger effect = higher value;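 also: cells exposed for 96 hours before readout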
# [12] = HTB85 osteosarcoma cell growth inhibition, synergistic combos for chromothripsis tumors, BGB or cisplatin IC20 combos (AID 1671453); conditions: HTB85 osteosarcoma cells, drug combinations, stronger effect = higher value;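 also: cells exposed for 96 hours before readout; 0% = vehicle DMSO and 100% = high DMSO killing control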
# [13] = CRL2098 osteosarcoma cell growth inhibition, synergistic combos for chromothripsis tumors, BGB or cisplatin IC20 combos (AID 1671454); conditions: CRL2098 osteosarcoma cells, drug combinations, stronger effect = higher value;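 also: cells exposed for 96 h before readout; 0% = vehicle DMSO and 100% = killing by high DMSO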
# [14] = HD-MB03 medulloblastoma cell growth inhibition, synergistic combos for chromothripsis tumors, BGB or cisplatin IC20 combos (AID 1671455; in the data active = inhibition above about 83%;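 also: 0% = vehicle DMSO and 100% = high DMSO as cytotoxic control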); conditions: HD-MB03 medulloblastoma cells, stronger effect = higher value
# [15] = UWB1.289 ovarian carcinoma cell growth inhibition, synergistic combos for chromothripsis tumors, BGB or cisplatin combos (AID 1671456); conditions: UWB1.289 ovarian carcinoma cells, stronger effect = higher value;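 also: cells exposed to compound for four days; 0% = vehicle DMSO and 100% = killing by high DMSO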
# [16] = MDA-MB-436 breast carcinoma cell growth inhibition, synergistic combos for chromothripsis tumors, BGB or cisplatin combos (AID 1671458; call rule not given here;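 also: cells exposed for 96 hours; 0% = vehicle DMSO and 100% = killing by high DMSO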); conditions: MDA-MB-436 breast carcinoma growth inhibition, drug combinations, stronger effect = higher value
# [17] = growth inhibition of BT084 medulloblastoma cells, cell-based, ICGC_MB145, cisplatin and BGB IC40 combos (AID 1671461); conditions: drug combinations, stronger effect = higher value;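 also: cells exposed to drugs for 96 hours; 0% = vehicle DMSO and 100% = high DMSO full killing control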
# [18] = growth inhibition of RCMB18 medulloblastoma cells, cell-based, cisplatin and BGB IC40 combos (AID 1671462); conditions: stronger effect = higher value;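 also: cells exposed to compound for four days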
# [19] = growth inhibition of CRL1545 osteosarcoma cells, cell-based, cisplatin and BGB IC20 combos (AID 1671464); conditions: stronger effect = higher value;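 also: cells exposed to compound for 96 hours before readout; 0% = vehicle DMSO and 100% = high DMSO killing control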
# [20] = measured here: combination with BGB IC40, at 0.05 µM
# [21] = measured here: with BGB IC20 combination, at 0.5 µM
# [22] = measured here: with cisplatin IC20 combination, at 0.5 µM
# [23] = measured here: combination with cisplatin, at 0.5 µM
compound,measurement,setting,value
CCN1CCN(Cc2ccc(NC(=O)c3ccc(C)c(NC(=O)c4cncc(-c5cccs5)c4)c3)cc2C(F)(F)F)CC1,AC50,[1],5.9 µM (active)
same,AC50,[2],14.8 µM (active)
same,AC50,[3],1.05 µM (active)
same,AC50,[4],2.63 µM (active)
same,IC50,[5],4.17 µM (active)
CC(=O)Nc1ccc(C(=O)Nc2ccccc2N)cc1,AC50,[1],13.2 µM (active)
same,AC50,[2],9.34 µM (active)
same,AC50,[3],9.34 µM (active)
same,AC50,[4],10.5 µM (active)
same,IC50,[5],10.5 µM (active)
same,fold change,"[6]; stronger effect = lower value, cell number ratio, induced over uninduced",0.986 (inactive)
same,fold change,[6]; measured here: relative caspase fold change +Dox/-Dox,1.15
same,cell count,"[6]; measured here: total cells with miR-34 induction, stronger effect = lower value",4760
same,cell count,[6]; measured here: total cells without miR-34 induction,4820
same,z-score,"[7]; MELAS cybrid survival, CellTiter-Glo 48 h, stronger effect = higher value",-0.168 (inactive)
same,z-score,"[7]; Rieske KO mouse fibroblast survival, CellTiter-Glo 72 h",-0.712
same,inhibition,"[8]; at 0.5 µM, stronger effect = higher value",88.2% (active)
same,inhibition,"[8]; measured here: combination with BGB IC20, at 0.005 µM",-32.9%
same,inhibition,"[8]; measured here: combination with BGB IC40, at 0.005 µM",90.3%
same,inhibition,[8]; [20],-22.7%
same,inhibition,"[8]; measured here: combination with cisplatin, at 0.5 µM, stronger effect = higher value",113%
same,inhibition,"[8]; measured here: combination with cisplatin, at 5 µM, stronger effect = higher value",85.2%
same,inhibition,"[9]; BGB combo, at 5 µM",47.2%
same,inhibition,[9]; at 0.5 µM,8.49% (inactive)
same,inhibition,"[9]; cisplatin combo, at 5 µM",53.7%
same,inhibition,[9]; [21],4.99%
same,inhibition,[9]; [22],18.6%
same,inhibition,"[9]; single agent, at 5 µM",41.8%
same,inhibition,"[10]; BGB IC20 combo, at 0.005 µM",-11.5%
same,inhibition,"[10]; BGB IC40 combo, at 0.005 µM",-4.35%
same,inhibition,"[10]; BGB IC40 combo, at 0.05 µM",23.2%
same,inhibition,[10]; at 0.5 µM,-24.7% (inactive)
same,inhibition,"[10]; cisplatin combo, at 0.05 µM",19.5%
same,inhibition,"[10]; cisplatin combo, at 0.5 µM",-38.2%
same,inhibition,"[10]; cisplatin combo, at 5 µM",-5.64%
same,inhibition,"[10]; measured here: 5 uM single agent, at 5 µM",-13.9%
same,inhibition,[11]; at 0.5 µM,-13.9% (inactive)
same,inhibition,[11]; [20],-36.6%
same,inhibition,[11]; [23],-17.4%
same,inhibition,"[11]; measured here: combination with cisplatin, at 5 µM",75.4%
same,inhibition,[12]; at 0.5 µM,3.06% (inactive)
same,inhibition,"[12]; measured here: with BGB IC20, at 0.5 µM",23.1%
same,inhibition,"[12]; measured here: with BGB IC20, at 5 µM",53.4%
same,inhibition,"[12]; measured here: with cisplatin IC20, at 0.5 µM",-11.1%
same,inhibition,"[12]; measured here: with cisplatin IC20, at 5 µM",56.6%
same,inhibition,"[12]; single agent, at 5 µM",37.1%
same,inhibition,[13]; at 0.5 µM,-31.5% (inactive)
same,inhibition,"[13]; measured here: combination with BGB at IC20, at 0.5 µM",-48.1%
same,inhibition,"[13]; measured here: combination with cisplatin at IC20, at 0.5 µM",-8.49%
same,inhibition,[14]; at 0.5 µM,-2.82% (inactive)
same,inhibition,"[14]; measured here: combo with BGB at IC20, at 0.5 µM",-7.4%
same,inhibition,"[14]; measured here: combo with cisplatin at IC20, at 0.5 µM",-4.11%
same,inhibition,[15]; at 0.5 µM,0.73% (inactive)
same,inhibition,"[15]; measured here: inhibition with BGB combination, at 0.05 µM",-12.2%
same,inhibition,"[15]; measured here: inhibition with cisplatin combination, at 0.05 µM",-6.67%
same,inhibition,[16]; at 0.5 µM,-2.64% (inactive)
same,inhibition,"[16]; measured here: BGB combination, at 0.5 µM",6.02%
same,inhibition,"[16]; measured here: BGB combination, at 5 µM",12.4%
same,inhibition,"[16]; measured here: cisplatin combination, at 0.5 µM",-26.9%
same,inhibition,"[16]; measured here: cisplatin combination, at 5 µM",14.4%
same,inhibition,[17]; at 0.5 µM,25.3% (inactive)
same,inhibition,"[17]; cisplatin combination, at 0.5 µM",14.2%
same,inhibition,"[17]; cisplatin combination, at 5 µM",63.9%
same,inhibition,"[17]; measured here: BGB IC40 combination 0.05 uM, at 0.05 µM",-33.4%
same,inhibition,"[17]; single agent, at 5 µM",40.7%
same,inhibition,[18]; at 0.5 µM,16.2% (inactive)
same,inhibition,"[18]; cisplatin combo, at 5 µM",82.6%
same,inhibition,"[18]; measured here: BGB IC40 combination, at 0.05 µM",-4.7%
same,inhibition,[18]; [23],20.8%
same,inhibition,"[18]; single agent, at 5 µM",47.6%
same,inhibition,[19]; at 0.5 µM,35.2% (inactive)
same,inhibition,[19]; [21],11.6%
same,inhibition,[19]; [22],46.2%
same,inhibition,"[19]; single agent, at 0.05 µM",-7.31%
same,inhibition,"[19]; single agent, at 5 µM",44%
